Laboratory results: publication PMC7862700, “An all-to-all approach to the identification of sequence-specific readers for epigenetic DNA modifications on cytosine”

What was measured:
Assay in all cases: DAPPL (digital affinity profiling via proximity ligation, sequencing); 10 mM Tris-HCl pH 7.5, 50 mM NaCl, 1 mM DTT, 4% glycerol, room temperature, 30 min; GST-TFs on glutathione beads, 16-mer random dsDNA library, 0.1% formaldehyde crosslink after washing; high values mean tight binding
Details in all cases: protein: recombinant; tags: N-terminal GST; dsDNA, one strand shown
FLI1 = biological target: T1, FLI1 (Homo sapiens, UniProt Q01543 1-452)
T1 sequence: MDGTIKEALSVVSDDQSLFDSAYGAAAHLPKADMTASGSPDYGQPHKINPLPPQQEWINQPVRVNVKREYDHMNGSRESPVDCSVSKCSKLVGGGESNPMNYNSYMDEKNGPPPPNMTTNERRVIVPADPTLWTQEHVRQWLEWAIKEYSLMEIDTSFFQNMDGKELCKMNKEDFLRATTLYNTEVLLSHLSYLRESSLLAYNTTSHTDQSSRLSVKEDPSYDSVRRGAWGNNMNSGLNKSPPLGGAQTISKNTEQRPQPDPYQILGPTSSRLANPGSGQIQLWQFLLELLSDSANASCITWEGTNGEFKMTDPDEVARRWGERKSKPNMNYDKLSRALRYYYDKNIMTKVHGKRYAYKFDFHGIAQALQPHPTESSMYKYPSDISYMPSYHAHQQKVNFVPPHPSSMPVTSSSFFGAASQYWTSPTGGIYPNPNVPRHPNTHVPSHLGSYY
How it was run: (§1)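 After expression in yeast as GST fusions, human transcription factors were bound to glutathione beads, DNA-barcoded and mixed with a tag-only sample. The pools were incubated with 200 nmole of a 16-mer random double-stranded DNA library in Tris/NaCl/DTT/glycerol buffer (30 min, room temperature), washed and crosslinked with 0.1% formaldehyde. Proximity ligation with BsaI/T4 ligase ran for 1 h at 37 °C, before PCR amplification and sequencing on an Illumina NextSeq500. Binding signal is a hexamer's read frequency for a factor divided by its frequency for the tag-only sample.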

ELK1 = biological target: T2, ELK1 (Homo sapiens, UniProt P19419 1-428)
T2 sequence: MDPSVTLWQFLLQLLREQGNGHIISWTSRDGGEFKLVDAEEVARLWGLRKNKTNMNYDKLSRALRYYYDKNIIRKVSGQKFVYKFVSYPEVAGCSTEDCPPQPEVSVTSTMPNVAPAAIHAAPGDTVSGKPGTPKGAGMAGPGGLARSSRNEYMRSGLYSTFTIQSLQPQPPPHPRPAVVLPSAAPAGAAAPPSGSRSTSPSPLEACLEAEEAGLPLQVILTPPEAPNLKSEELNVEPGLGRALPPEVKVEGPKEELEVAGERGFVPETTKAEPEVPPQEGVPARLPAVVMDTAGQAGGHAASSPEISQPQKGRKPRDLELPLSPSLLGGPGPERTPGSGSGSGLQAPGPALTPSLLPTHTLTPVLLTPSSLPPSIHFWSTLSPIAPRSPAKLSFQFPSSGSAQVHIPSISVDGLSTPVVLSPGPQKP
How it was run: as §1

GABPA = biological target: T3, GABPA (Homo sapiens, UniProt Q06546 1-454)
T3 sequence: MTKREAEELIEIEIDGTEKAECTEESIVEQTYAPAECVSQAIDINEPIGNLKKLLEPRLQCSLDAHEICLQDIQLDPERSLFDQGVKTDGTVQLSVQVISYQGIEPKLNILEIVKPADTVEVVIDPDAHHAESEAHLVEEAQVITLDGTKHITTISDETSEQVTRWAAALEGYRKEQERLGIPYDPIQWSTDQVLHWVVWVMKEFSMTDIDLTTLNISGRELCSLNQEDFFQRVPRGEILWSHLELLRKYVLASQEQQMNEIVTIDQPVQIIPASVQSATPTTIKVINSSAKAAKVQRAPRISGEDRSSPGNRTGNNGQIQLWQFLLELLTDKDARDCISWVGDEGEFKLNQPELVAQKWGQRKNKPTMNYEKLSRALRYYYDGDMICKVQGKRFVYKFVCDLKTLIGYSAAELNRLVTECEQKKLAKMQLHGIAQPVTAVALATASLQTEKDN
How it was run: as §1

ERG = biological target: T4, ERG (Homo sapiens, UniProt P11308 1-479)
T4 sequence: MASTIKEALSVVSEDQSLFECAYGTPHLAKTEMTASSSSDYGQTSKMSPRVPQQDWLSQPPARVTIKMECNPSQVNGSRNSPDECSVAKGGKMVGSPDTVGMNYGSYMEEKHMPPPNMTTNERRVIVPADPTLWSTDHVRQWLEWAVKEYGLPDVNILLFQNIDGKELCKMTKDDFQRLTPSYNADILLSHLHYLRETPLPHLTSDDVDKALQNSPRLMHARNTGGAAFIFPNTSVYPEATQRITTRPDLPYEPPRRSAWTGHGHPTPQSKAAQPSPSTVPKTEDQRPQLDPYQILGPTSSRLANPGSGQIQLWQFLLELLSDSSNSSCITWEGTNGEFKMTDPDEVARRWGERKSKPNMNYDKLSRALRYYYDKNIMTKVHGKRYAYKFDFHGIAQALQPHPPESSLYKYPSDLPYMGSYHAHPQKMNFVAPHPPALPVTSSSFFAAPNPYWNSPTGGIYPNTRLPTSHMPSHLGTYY
How it was run: as §1

ELF1 = ELF1 (Homo sapiens, UniProt P32519 1-619)
How it was run: as §1

EHF = biological target: T5, EHF (Homo sapiens, UniProt Q9NZC4 1-300)
T5 sequence: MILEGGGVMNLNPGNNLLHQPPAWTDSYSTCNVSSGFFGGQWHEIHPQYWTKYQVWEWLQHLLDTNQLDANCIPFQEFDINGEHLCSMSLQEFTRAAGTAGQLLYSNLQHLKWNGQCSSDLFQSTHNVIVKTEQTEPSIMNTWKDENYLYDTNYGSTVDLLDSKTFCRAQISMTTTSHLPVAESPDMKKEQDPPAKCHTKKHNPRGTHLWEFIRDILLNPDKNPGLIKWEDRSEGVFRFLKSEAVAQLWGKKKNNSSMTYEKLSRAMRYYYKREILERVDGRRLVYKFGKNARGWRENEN
How it was run: as §1

SPI1 = SPI1 (Homo sapiens, UniProt P17947 1-270)
How it was run: as §1

SPIB = SPIB (Homo sapiens, UniProt Q01892 1-262)
How it was run: as §1

ELK3 = biological target: T6, ELK3 (Homo sapiens, UniProt P41970 1-407)
T6 sequence: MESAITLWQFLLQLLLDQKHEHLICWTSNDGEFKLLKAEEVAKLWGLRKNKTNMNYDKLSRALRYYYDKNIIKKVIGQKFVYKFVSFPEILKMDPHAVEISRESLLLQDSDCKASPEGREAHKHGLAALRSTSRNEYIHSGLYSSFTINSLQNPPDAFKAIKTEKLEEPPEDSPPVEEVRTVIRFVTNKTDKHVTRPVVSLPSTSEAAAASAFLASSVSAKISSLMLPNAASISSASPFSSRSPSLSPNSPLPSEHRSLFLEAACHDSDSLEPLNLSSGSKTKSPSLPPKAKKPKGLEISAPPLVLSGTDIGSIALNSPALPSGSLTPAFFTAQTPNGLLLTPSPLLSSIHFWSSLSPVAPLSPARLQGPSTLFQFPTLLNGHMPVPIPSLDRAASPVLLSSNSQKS
How it was run: as §1

ETV5 = ETV5 (Homo sapiens, UniProt P41161 1-510)
How it was run: as §1

SPIC = biological target: T7, SPIC (Homo sapiens, UniProt Q8N5J4 1-248)
T7 sequence: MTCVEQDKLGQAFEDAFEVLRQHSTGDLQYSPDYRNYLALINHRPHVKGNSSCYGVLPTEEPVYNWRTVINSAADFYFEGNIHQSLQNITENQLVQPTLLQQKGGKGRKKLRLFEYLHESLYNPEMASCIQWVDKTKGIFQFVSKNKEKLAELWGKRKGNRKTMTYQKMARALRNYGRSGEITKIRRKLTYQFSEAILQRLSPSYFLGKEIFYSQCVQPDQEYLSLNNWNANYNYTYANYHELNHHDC
How it was run: as §1

ELF4 = ELF4 (Homo sapiens, UniProt Q99607 1-663)
How it was run: as §1

ETV1 = ETV1 (Homo sapiens, UniProt P50549 1-477)
How it was run: as §1

ERF = biological target: T8, ERF (Homo sapiens, UniProt P50548 1-548)
T8 sequence: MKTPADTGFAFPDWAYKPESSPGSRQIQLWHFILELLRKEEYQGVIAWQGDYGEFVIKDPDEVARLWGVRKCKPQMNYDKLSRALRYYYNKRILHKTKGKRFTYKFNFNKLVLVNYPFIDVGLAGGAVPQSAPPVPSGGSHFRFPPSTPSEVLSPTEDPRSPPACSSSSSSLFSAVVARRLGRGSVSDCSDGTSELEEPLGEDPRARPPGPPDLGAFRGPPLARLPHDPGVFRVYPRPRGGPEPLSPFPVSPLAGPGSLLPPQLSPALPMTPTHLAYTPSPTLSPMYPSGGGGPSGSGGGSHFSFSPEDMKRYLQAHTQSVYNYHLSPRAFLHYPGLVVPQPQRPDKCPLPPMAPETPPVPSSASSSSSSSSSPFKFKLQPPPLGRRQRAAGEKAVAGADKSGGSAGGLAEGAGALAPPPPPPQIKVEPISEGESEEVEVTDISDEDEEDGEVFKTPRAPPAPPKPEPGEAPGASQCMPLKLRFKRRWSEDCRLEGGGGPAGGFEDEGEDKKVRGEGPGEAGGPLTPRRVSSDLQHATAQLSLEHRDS
How it was run: as §1

ETV3L = biological target: T9, ETV3L (Homo sapiens, UniProt Q6ZN32 1-361)
T9 sequence: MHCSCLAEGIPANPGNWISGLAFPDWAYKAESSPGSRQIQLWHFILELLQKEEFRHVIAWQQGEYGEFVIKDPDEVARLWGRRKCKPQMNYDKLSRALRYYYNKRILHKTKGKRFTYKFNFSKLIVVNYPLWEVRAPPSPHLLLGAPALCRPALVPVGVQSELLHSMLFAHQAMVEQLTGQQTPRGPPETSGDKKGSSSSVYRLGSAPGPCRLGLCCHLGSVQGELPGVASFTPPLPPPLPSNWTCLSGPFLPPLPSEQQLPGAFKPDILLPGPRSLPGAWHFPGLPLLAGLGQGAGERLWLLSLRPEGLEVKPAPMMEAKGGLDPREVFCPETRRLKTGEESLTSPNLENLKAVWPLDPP
How it was run: as §1

ETS2 = biological target: T10, ETS2 (Homo sapiens, UniProt P15036 1-469)
T10 sequence: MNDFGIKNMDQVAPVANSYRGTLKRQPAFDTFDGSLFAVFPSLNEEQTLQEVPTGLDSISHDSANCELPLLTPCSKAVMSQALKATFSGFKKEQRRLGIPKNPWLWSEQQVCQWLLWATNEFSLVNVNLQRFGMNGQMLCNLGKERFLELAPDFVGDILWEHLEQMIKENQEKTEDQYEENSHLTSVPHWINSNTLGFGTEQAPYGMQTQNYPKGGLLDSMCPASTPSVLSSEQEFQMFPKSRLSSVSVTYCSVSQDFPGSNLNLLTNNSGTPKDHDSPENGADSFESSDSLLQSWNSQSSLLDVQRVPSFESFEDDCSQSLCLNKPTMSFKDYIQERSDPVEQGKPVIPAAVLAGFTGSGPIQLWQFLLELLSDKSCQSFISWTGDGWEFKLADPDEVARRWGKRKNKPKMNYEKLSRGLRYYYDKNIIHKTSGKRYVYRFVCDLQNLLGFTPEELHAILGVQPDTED
How it was run: as §1

SPDEF = biological target: T11, SPDEF (Homo sapiens, UniProt O95238 1-335)
T11 sequence: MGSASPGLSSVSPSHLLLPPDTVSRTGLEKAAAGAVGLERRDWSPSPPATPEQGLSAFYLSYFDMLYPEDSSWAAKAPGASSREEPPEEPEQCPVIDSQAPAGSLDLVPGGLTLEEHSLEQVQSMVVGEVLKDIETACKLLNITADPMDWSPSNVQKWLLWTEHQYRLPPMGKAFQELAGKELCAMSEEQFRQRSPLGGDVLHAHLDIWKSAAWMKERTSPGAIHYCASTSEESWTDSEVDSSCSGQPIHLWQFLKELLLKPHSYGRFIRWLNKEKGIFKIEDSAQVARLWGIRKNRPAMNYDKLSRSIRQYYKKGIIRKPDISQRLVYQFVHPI
How it was run: as §1

ETV3 = biological target: T12, ETV3 (Homo sapiens, UniProt P41162-2 1-143)
T12 sequence: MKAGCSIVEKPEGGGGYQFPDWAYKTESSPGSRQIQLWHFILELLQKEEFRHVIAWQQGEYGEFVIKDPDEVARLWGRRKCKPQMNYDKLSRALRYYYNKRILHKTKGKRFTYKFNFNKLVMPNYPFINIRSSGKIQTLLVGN
How it was run: as §1

ETV6 = ETV6 (Homo sapiens, UniProt P41212 1-452)
How it was run: as §1

Sequence of ETV1 (P50549 whole entry): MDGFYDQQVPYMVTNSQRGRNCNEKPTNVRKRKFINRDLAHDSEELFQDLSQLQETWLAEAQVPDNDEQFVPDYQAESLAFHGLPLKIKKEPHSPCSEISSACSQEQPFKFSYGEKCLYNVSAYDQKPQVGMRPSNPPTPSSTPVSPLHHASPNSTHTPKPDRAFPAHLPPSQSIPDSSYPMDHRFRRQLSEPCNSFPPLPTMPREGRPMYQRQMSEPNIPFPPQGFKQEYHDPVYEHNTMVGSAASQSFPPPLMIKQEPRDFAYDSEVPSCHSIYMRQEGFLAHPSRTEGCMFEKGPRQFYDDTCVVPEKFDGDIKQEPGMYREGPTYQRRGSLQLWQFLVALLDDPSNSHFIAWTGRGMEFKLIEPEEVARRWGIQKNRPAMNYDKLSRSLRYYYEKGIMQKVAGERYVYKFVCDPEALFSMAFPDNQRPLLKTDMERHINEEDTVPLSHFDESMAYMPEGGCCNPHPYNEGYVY
Sequence of SPIB (Q01892 whole entry): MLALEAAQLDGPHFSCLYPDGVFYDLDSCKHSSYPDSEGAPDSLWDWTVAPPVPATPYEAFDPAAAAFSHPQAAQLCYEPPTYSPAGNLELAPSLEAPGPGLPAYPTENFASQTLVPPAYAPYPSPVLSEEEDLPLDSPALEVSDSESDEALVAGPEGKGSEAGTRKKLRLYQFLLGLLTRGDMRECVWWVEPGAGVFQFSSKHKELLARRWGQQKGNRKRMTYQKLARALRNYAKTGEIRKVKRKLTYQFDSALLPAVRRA
Sequence of ELF1 (P32519 whole entry): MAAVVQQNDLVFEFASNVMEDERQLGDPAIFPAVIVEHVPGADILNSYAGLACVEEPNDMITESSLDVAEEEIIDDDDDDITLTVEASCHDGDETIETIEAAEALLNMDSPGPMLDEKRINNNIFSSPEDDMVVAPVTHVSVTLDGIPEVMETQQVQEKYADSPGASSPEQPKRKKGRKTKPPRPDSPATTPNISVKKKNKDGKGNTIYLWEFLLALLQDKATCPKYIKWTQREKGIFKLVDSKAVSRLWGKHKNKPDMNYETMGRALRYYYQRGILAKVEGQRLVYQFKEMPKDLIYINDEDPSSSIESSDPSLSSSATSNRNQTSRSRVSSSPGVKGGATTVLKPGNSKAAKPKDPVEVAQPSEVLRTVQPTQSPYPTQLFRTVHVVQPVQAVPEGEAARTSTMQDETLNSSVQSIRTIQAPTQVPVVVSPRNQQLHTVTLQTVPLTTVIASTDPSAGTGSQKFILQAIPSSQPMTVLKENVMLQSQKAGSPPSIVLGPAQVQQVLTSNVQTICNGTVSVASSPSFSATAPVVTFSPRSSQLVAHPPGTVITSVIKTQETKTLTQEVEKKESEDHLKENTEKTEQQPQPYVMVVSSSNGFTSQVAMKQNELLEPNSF
Sequence of ELF4 (Q99607 whole entry): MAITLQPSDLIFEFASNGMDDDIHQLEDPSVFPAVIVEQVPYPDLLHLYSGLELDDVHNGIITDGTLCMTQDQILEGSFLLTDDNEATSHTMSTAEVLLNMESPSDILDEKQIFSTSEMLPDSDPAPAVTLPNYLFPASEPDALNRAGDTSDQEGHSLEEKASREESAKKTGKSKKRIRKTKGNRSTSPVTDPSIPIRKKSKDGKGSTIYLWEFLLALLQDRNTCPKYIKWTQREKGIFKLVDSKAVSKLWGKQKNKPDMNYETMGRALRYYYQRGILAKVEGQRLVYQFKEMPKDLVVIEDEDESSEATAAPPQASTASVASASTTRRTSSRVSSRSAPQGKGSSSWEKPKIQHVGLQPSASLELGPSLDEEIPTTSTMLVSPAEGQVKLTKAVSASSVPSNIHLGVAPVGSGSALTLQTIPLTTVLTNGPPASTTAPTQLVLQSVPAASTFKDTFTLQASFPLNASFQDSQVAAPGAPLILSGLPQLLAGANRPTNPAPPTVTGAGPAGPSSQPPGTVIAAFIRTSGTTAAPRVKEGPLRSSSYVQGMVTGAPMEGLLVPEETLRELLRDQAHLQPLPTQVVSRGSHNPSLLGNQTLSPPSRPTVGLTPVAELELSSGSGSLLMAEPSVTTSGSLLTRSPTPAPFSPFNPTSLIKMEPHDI
Sequence of ETV6 (P41212 whole entry): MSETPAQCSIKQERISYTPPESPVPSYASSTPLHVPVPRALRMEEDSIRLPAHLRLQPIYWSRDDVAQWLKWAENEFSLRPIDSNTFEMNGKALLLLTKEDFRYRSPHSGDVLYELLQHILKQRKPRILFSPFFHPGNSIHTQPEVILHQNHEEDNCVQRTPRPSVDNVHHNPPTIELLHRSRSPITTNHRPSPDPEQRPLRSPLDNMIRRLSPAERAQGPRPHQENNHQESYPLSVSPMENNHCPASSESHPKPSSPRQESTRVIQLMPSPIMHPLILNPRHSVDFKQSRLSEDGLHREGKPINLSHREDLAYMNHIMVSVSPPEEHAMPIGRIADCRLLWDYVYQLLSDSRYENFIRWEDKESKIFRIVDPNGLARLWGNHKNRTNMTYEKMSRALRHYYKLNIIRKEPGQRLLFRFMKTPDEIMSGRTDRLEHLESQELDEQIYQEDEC
Sequence of ETV5 (P41161 whole entry): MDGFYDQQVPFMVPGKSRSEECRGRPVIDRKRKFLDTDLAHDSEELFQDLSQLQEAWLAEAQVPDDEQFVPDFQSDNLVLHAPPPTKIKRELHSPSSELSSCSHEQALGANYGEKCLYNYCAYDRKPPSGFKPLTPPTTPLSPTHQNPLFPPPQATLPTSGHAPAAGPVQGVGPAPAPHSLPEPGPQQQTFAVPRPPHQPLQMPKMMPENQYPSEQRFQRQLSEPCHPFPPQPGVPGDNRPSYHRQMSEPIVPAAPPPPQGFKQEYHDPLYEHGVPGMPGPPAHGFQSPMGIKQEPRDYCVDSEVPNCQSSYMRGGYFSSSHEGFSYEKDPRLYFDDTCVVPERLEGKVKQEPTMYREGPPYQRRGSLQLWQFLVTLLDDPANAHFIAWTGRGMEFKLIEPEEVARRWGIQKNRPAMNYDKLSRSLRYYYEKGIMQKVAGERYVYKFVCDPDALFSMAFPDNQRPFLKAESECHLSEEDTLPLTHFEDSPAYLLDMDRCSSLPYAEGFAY

Sequence: ACGGCA
- binding signal (FLI1): 1.04 fold enrichment (6-mer frequency, TF over GST control)
- binding signal (ELK1): 1.01 fold enrichment (6-mer frequency, TF over GST control)
- binding signal (GABPA): 1.1 fold enrichment (6-mer frequency, TF over GST control)
- binding signal (ERG): 1.03 fold enrichment (6-mer frequency, TF over GST control)
- binding signal (ELF1): 1.04 fold enrichment (6-mer frequency, TF over GST control)
- binding signal (EHF): 1.11 fold enrichment (6-mer frequency, TF over GST control)
- binding signal (SPI1): 1.05 fold enrichment (6-mer frequency, TF over GST control)
- binding signal (SPIB): 1.1 fold enrichment (6-mer frequency, TF over GST control)
- binding signal (ELK3): 1.01 fold enrichment (6-mer frequency, TF over GST control)
- binding signal (ETV5): 1.13 fold enrichment (6-mer frequency, TF over GST control)
- binding signal (SPIC): 1.05 fold enrichment (6-mer frequency, TF over GST control)
- binding signal (ELF4): 1.06 fold enrichment (6-mer frequency, TF over GST control)
- binding signal (ETV1): 1.03 fold enrichment (6-mer frequency, TF over GST control)
- binding signal (ERF): 1.01 fold enrichment (6-mer frequency, TF over GST control)
- binding signal (ETV3L): 1.1 fold enrichment (6-mer frequency, TF over GST control)
- binding signal (ETS2): 1.09 fold enrichment (6-mer frequency, TF over GST control)
- binding signal (SPDEF): 1.11 fold enrichment (6-mer frequency, TF over GST control)
- binding signal (ETV3): 1.06 fold enrichment (6-mer frequency, TF over GST control)
- binding signal (ETV6): 1.14 fold enrichment (6-mer frequency, TF over GST control)
